Reference: PubChem BioAssay (Tox21)
Active and inactive are the calls of the source. Unless noted, the call rests on the fitted dose curve; in most records, active means well fitted curve in the direction sought with a large enough effect in the repeat runs; inconclusive means weak or mixed curves; inactive means no such curve, though single readings can be large; an effect the other way counts as inactive or inconclusive.

Key:
[1] = qHTS assay for small molecule agonists of the p53 signaling pathway (AID 651631; calls by dose curve; further: nearly all actives have a fitted effect of over 15% in size; further: potency means the concentration at half of the fitted maximal effect)
Procedure, shortened: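 HCT-116 cells carrying a stable p53 response element–beta-lactamase reporter were plated, rested 5 h at 37 °C, then exposed to compound in DMSO for 16 h at 37 °C; reporter activity was read as FRET substrate fluorescence after 2 h at room temperature.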

[2] = qHTS assay for small molecules that induce genotoxicity in human embryonic kidney cells expressing luciferase-tagged ATAD5 (AID 651632); further: nearly all actives have a fitted effect of over 15% in size
Procedure, shortened: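 HEK293T cells carrying a luciferase reporter tagged to ATAD5 were exposed to compound or DMSO vehicle for 16 hr at 37C, 5% CO2. Amplite was added, and after 30 min at room temperature luciferase activity was read as a marker of ATAD5 induction.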

[3] = qHTS assay for small molecule agonists of the p53 signaling pathway - cell viability (AID 651633; calls by dose curve; further: nearly all actives have a fitted effect of over 30% in size)
Procedure, shortened: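 p53RE-bla cells, seeded at 4,000 per well and rested 5 h at 37 C/5% CO2, received compounds in DMSO for 16 h at 37 C. CellTiter-Glo was then added, and luminescence was read after 30 min at room temperature to gauge cytotoxicity.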

[4] = qHTS assay for small molecules that induce genotoxicity in human embryonic kidney cells expressing luciferase-tagged ATAD5 - cell viability (AID 651634; calls by dose curve; further: nearly all actives have a fitted effect of over 25% in size)
Procedure, shortened: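 HEK293T cells expressing luciferase-tagged ATAD5 were exposed to compound or DMSO for 15.5 hr at 37C, 5% CO2. Viability was then read as live-cell protease activity by CellTiter-Fluor fluorescence after 30 min at 37C.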

[5] = qHTS assay for small molecule disruptors of the mitochondrial membrane potential - cell viability (AID 720634; calls by dose curve;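 further: human HepG2 liver cancer cells; nearly all actives have a fitted effect of over 20% in size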)
Procedure, shortened: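 HepG2 cells seeded overnight at 37 C, then exposed to compound or DMSO for 1 hr at 37 C, 5% CO2. m-MPI dye added, then CellTiter-Glo for 30 min at room temperature; viability read as ATP luminescence.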

[6] = qHTS assay for small molecule disruptors of the mitochondrial membrane potential (AID 720635); further: potency means the concentration at half of the fitted maximal effect
Procedure, shortened: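 HepG2 cells (2,000/well) attached overnight at 37C, then took compound for 1 hr at 37C, 5% CO2. Mito-MPS dye was added for 30 min; fluorescence was read at 490/535 nm (monomers) and 540/590 nm (aggregates).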

[7] = qHTS assay to test for compound auto fluorescence at 590 nm (red) in HepG2 cells (AID 720674)
Procedure, shortened: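 Compound auto-fluorescence is scored relative to Rose Bengal sodium, measured at 540/590 nm in live HepG2 cultures after 1 hr compound contact (37 C, 5% CO2).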

[8] = qHTS assay to test for compound auto fluorescence at 535 nm (green) in HepG2 cells (AID 720675)
[9] = qHTS assay to test for compound auto fluorescence at 460 nm (blue) in HEK293 cells (AID 720678)
Procedure, shortened: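 Measured: blue fluorescence (Ex 405/Em 460 nm) of compound-treated HEK293 cells, incubated overnight at 37C with 5% CO2 and scaled to triamterene equivalents.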

[10] = qHTS assay to test for compound auto fluorescence at 590 nm (red) in HEK293 cells (AID 720679)
Procedure, shortened: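 Using HEK293 cells at 2,000 per well, the screen added 23 nL of each compound after cell attachment and incubated overnight (37C, 5% CO2). The plate reader then captured red-label fluorescence, Ex/Em 540/590nm.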

[11] = qHTS assay to test for compound auto fluorescence at 535 nm (green) in HEK293 cells (AID 720680)
[12] = qHTS assay to test for compound auto fluorescence at 460 nm (blue) in HEK293 cell free culture (AID 720681)
Procedure, shortened: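 Test compounds were pinned into cell-free culture medium (DMEM with 10% FBS) and fluorescence was read directly at Ex/Em 405/460 nm. Signals were expressed as fluorescence equivalents of triamterene, with DMSO vehicle as control.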

[13] = qHTS assay to test for compound auto fluorescence at 535 nm (green) in HEK293 cell free culture (AID 720682)
Procedure, shortened: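 Read-out: 485/535 nm fluorescence intensity, calibrated against fluorescein. Medium only (DMEM + 10% FBS, no cells); test compound or DMSO vehicle added by pintool before plate reading.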

[14] = qHTS assay to test for compound auto fluorescence at 590 nm (red) in HEK293 cell free culture (AID 720683)
Procedure, shortened: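 Tox21 10K library compounds were pinned into cell-free DMEM with 10% FBS and fluorescence was read at excitation 540 nm. Activity is expressed as Rose Bengal sodium equivalency.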

[15] = qHTS assay to test for compound auto fluorescence at 590 nm (red) in HepG2 cell free culture (AID 720684)
Procedure, shortened: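 Measured in medium alone (MEM containing 10% FBS) following pintool addition of compound; emission at 590 nm with 540 nm excitation, referenced to Rose Bengal sodium.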

[16] = qHTS assay to test for compound auto fluorescence at 460 nm (blue) in HepG2 cell free culture (AID 720685)
Procedure, shortened: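 Compound (23 nL) or DMSO pinned into cell-free MEM with 10% FBS; blue fluorescence read at 405/460 nm excitation/emission, expressed as auto-fluorescence equivalency to triamterene.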

[17] = qHTS assay to test for compound auto fluorescence at 535 nm (green) in HepG2 cell free culture (AID 720686)
[18] = qHTS assay to test for compound auto fluorescence at 460 nm (blue) in HepG2 cells (AID 720687)
Procedure, shortened: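 Cells (2,000/well in MEM with 10% FBS) attached overnight at 37 C, then were exposed to compound or DMSO for 1 hr at 37 C, 5% CO2. Fluorescence read at Ex/Em 405/460 nm, expressed as triamterene-equivalent signal.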

[19] = target: Glucocorticoid receptor (Homo sapiens) (UniProt P04150); assay: qHTS assay to identify small molecule agonists of the glucocorticoid receptor (GR) signaling pathway (AID 720691; active means well fitted activation curve with a large enough effect in the signal ratio in the repeat runs, not every such curve was filed as active; inconclusive means weak or mixed curves, or effect the other way; inactive means no such curve, though single readings can be large or run the other way; the % refers to the signal ratio; further: potency means the concentration at half of the fitted maximal effect); settings: GR-bla HeLa, beta-lactamase reporter ratio, 18 h; activation: at 62.4 µM (top of the series)
Chain of Glucocorticoid receptor (Homo sapiens) (P04150 whole entry, looked up): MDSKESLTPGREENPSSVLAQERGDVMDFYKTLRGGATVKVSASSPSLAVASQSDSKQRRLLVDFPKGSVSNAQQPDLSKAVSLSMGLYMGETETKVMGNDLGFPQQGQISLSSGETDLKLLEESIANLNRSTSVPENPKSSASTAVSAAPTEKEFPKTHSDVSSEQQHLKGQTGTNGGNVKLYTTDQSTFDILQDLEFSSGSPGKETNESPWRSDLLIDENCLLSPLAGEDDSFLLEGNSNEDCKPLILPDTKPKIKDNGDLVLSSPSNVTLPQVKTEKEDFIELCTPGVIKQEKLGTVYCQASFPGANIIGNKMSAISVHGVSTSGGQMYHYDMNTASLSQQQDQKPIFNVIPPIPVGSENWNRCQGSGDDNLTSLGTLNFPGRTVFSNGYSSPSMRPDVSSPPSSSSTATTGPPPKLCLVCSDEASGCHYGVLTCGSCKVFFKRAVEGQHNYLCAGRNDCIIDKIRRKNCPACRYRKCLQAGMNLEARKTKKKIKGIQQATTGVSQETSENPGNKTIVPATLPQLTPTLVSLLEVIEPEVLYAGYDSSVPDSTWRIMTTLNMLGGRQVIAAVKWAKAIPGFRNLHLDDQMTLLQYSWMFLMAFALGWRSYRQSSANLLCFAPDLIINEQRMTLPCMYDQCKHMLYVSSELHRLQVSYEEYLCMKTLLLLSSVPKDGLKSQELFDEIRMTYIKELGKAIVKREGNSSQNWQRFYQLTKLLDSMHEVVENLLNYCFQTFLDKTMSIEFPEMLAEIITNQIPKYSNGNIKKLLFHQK
Procedure, shortened: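 GR-bla HeLa cells (beta-lactamase reporter under glucocorticoid response element) were plated 4 h at 37 C/5% CO2, given compounds in DMSO, and incubated 18 h at 37 C. LiveBLAzer B/G FRET substrate was added for 2 h at room temperature, then fluorescence intensity read.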

[20] = target: Glucocorticoid receptor (Homo sapiens) (UniProt P04150); assay: qHTS assay to identify small molecule antagonists of the glucocorticoid receptor (GR) signaling pathway (AID 720692; active means well fitted inhibition curve with a large enough effect in the signal ratio in the repeat runs, not every such curve was filed as active; inconclusive means weak or mixed curves, or effect the other way; inactive means no such curve, though single readings can be large or run the other way; the % refers to the signal ratio)
Procedure, shortened: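 GR-bla HeLa cells (beta-lactamase reporter under glucocorticoid response element) were pre-plated 4 h at 37 C, treated with compounds plus 5 nM dexamethasone (final) for 18 h, then read by LiveBLAzer B/G FRET fluorescence after 2 h.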

Measured: Potency

CC(=O)OCC(=O)[C@@]1(O)CC[C@H]2[C@@H]3C[C@H](C)C4=CC(=O)C=C[C@]4(C)[C@H]3[C@@H](O)C[C@@]21C
active: [19] 0.134 µM [inconclusive]
not listed: [20]
inactive: all other assays above

O=C(CCCN1CCN2CCCC2C1)c1ccc(F)cc1 (stereo not given)
inactive: all assays above

O=C1CCC/C=C\CCCCCCCCCC1
active: [6] 68.6 µM
not listed: [19] | [20]
inactive: all other assays above

CC[C@H]1OC(=O)C[C@@H](O)[C@H](C)[C@@H](O[C@@H]2O[C@H](C)[C@@H](O)[C@H](N(C)C)[C@H]2O)[C@@H](CCN2C[C@H](C)C[C@H](C)C2)C[C@@H](C)C(=O)/C=C/C(C)=C/[C@@H]1CO[C@@H]1O[C@H](C)[C@@H](O)[C@@H](OC)[C@H]1OC
not listed: [20]
inactive: all other assays above

O=C(O)CCCC/C=C(\c1ccccc1)c1cccnc1
not listed: [18] | [19] | [20]
inactive: all other assays above

C1CCc2nnnn2CC1
not listed: [18] | [19] | [20]
inactive: all other assays above

Oc1ccc(Cl)c2c1CCC2
active: [6] 24.8 µM
not listed: [20]
inactive: all other assays above

CSCC[C@H](NC(=O)[C@H](Cc1ccc(OS(=O)(=O)O)cc1)NC(=O)[C@@H](N)CC(=O)O)C(=O)NCC(=O)N[C@@H](Cc1c[nH]c2ccccc12)C(=O)N[C@@H](CCSC)C(=O)N[C@@H](CC(=O)O)C(=O)N[C@@H](Cc1ccccc1)C(N)=O
not listed: [19] | [20]
inactive: all other assays above

CN1C(C(=O)Nc2ccccn2)C(=O)c2sc(Cl)cc2S1(=O)=O (stereo not given)
active: [6] 8.41 µM
not listed: [19] | [20]
inactive: all other assays above

Cc1cccc(C)c1NC(=O)C1CCCCN1C (stereo not given)
inactive: all assays above

N=C(N)c1ccc(/C=C/c2ccc(C(=N)N)cc2O)cc1
active: [6] 1.97 µM
not listed: [19] | [20]
inactive: all other assays above

CC(=O)OCC(=O)[C@@]1(O)CC[C@H]2[C@@H]3CCC4=CC(=O)CC[C@]4(C)C3=CC[C@@]21C
not listed: [20]
inactive: all other assays above

CNC(=O)C[C@@H](N)C(=O)N[C@@H](C(=O)N[C@@H]1C(=O)N2[C@@H]1SC(C)(C)[C@@H]2C(=O)O)c1ccc(O)cc1
not listed: [20]
inactive: all other assays above

C[N+]1(CCCCC[N+]2(C)CCCC2)CCCC1
inactive: all assays above

CC1CCCCN1CCCOC(=O)c1ccccc1 (stereo not given)
inactive: all assays above

COC1=C(OC)C(=O)C(C/C=C(\C)CC/C=C(\C)CC/C=C(\C)CC/C=C(\C)CC/C=C(\C)CC/C=C(\C)CC/C=C(\C)CC/C=C(\C)CC/C=C(\C)CCC=C(C)C)=C(C)C1=O
inactive: all assays above

CCC[C@@H]1C[C@@H](C(=O)N[C@@H]([C@H]2O[C@H](SC)[C@H](OP(=O)(O)O)[C@@H](O)[C@H]2O)[C@H](C)Cl)N(C)C1
inactive: all assays above

CC[C@@H](C)[C@H](N)C(=O)O
inactive: all assays above

C[C@H](NCCc1ccc(O)cc1)[C@H](O)c1ccc(O)cc1
inactive: all assays above

NCCCC[C@H](NC(=O)[C@@H]1CCCN1C(=O)[C@@H]1CSSC[C@H](N)C(=O)N[C@@H](Cc2ccc(O)cc2)C(=O)N[C@@H](Cc2ccccc2)C(=O)N[C@@H](CCC(N)=O)C(=O)N[C@@H](CC(N)=O)C(=O)N1)C(=O)NCC(N)=O
inactive: all assays above

CC[N+](CC)(CC)CCC(O)(c1ccccc1)C1CCCCC1 (stereo not given)
inactive: all assays above

CC(C)COC(=O)OCN1C(=O)CN(CCN2CC(=O)N(COC(=O)OCC(C)C)C(=O)C2)CC1=O
active: [1] 3.76 µM
inactive: all other assays above

CO/N=C(\C(=O)N[C@@H]1C(=O)N2C(C(=O)[O-])=C(C[n+]3ccc(N)n3CCO)CS[C@H]12)c1csc(N)n1
inactive: all assays above

CO/N=C(\C(=O)N[C@@H]1C(=O)N2C(C(=O)O)=C(C[N+]3(C)CCCC3)CS[C@H]12)c1csc(N)n1
not listed: [18]
inactive: all other assays above

CCN(CC)CCOC[C@H]1O[C@@H](O)[C@H](OCCN(CC)CC)[C@@H](O)[C@@H]1O
inactive: all assays above
